Test results published in the supplement of paper PMC6555819.

Assays:
Test in all cases: PBM binding z-score (relative to random genomic background probes); higher = stronger binding; sequences stand for … in GC…GCGATTGACAGCGTAGAATGAAGG
[1] = tested on: RARb homodimer (NR concentration 270 nM)
Summary of the method: (§1)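 Custom Agilent 4×180K protein-binding microarrays carried double-stranded probes, each with a 34-nt variable region. These regions held direct-repeat seeds, single-nucleotide variants, half-site ablations and random human genomic background sequences. Ligand-free nuclear receptor dimers were incubated on the arrays for 1 h, antibodies against each partner (one per run) detected binding, and scanned fluorescence was regression-normalized. Binding z-scores take the random background probes as reference.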

[2] = tested on: RARg:RXRa (NR concentration 270 nM, RXRa partner concentration 90 nM)
Summary of the method: as §1

[3] = tested on: RARg homodimer (NR concentration 270 nM)
Summary of the method: as §1

[4] = tested on: RXRa DBDmut IVT, anti-RXR (DBD mutation: RXRa K156A/R161A, NR concentration 90 nM)
Summary of the method: as §1

[5] = tested on: RXRa homodimer (NR concentration 180 nM)
Summary of the method: as §1

[6] = tested on: THRa:RXRa (NR concentration 90 nM, RXRa partner concentration 90 nM)
Summary of the method: as §1

[7] = tested on: THRa homodimer (NR concentration 90 nM)
Summary of the method: as §1

[8] = tested on: VDR homodimer (NR concentration 270 nM)
Summary of the method: as §1

Sequence: CCTTCCGGGTCACTGACAGGTTATAGCATTTGGA
- PBM binding z-score [1]: 3.23
- PBM binding z-score [2]: 5.65
- PBM binding z-score [3]: 4.44
- PBM binding z-score [4]: 1.53
- PBM binding z-score [5]: 4.67
- PBM binding z-score [6]: 3.67
- PBM binding z-score [7]: 2.25
- PBM binding z-score [8]: 1.3

Sequence: GCTTGTAGATCAAGGTTAAGAAGGACTAAGCTAA
- PBM binding z-score [1]: 0.182
- PBM binding z-score [2]: 0.382
- PBM binding z-score [3]: 0.268
- PBM binding z-score [4]: -0.0285
- PBM binding z-score [5]: 0.716
- PBM binding z-score [6]: 1.18
- PBM binding z-score [7]: -0.165
- PBM binding z-score [8]: -0.0273

Sequence: AGAACGAGGGCAATGAGTTAATAGCACGGGTGGC
- PBM binding z-score [1]: 1.08
- PBM binding z-score [2]: 1.43
- PBM binding z-score [3]: 1.51
- PBM binding z-score [4]: 1.74
- PBM binding z-score [5]: 0.7
- PBM binding z-score [6]: 0.999
- PBM binding z-score [7]: -0.107
- PBM binding z-score [8]: 1.99

Sequence: TCGTGTAGATCAAAGGTTAAGAAAGCCGAAGCCT
- PBM binding z-score [1]: 1.47
- PBM binding z-score [2]: 1.76
- PBM binding z-score [3]: 0.92
- PBM binding z-score [4]: 0.608
- PBM binding z-score [5]: 3.14
- PBM binding z-score [6]: 1.33
- PBM binding z-score [7]: 0.108
- PBM binding z-score [8]: 0.111

Sequence: GGAACGAGGGCACGTTGATAGCAGAGTTTGATGG
- PBM binding z-score [1]: 1.27
- PBM binding z-score [2]: 1.53
- PBM binding z-score [3]: 2
- PBM binding z-score [4]: 2
- PBM binding z-score [5]: 0.885
- PBM binding z-score [6]: 1.41
- PBM binding z-score [7]: 0.0368
- PBM binding z-score [8]: 1.03

Sequence: GGAACGAGGGCAAAGTTGTTAGCATCTGTCGACG
- PBM binding z-score [1]: 1.15
- PBM binding z-score [2]: 1.47
- PBM binding z-score [3]: 1.48
- PBM binding z-score [4]: 2.61
- PBM binding z-score [5]: 1.11
- PBM binding z-score [6]: 1.12
- PBM binding z-score [7]: -0.449
- PBM binding z-score [8]: 1.32

Sequence: AGTCAAAGTTCATCCAGGTAACGTAAGATATGCT
- PBM binding z-score [1]: 3.81
- PBM binding z-score [2]: 5.56
- PBM binding z-score [3]: 5.81
- PBM binding z-score [4]: 4.61
- PBM binding z-score [5]: 4.49
- PBM binding z-score [6]: 3.57
- PBM binding z-score [7]: 0.915
- PBM binding z-score [8]: 5.17

Sequence: CCTACTGCGCCACGAAAGGTCATTGATTCAGTGA
- PBM binding z-score [1]: 4.75
- PBM binding z-score [2]: 4.62
- PBM binding z-score [3]: 4
- PBM binding z-score [4]: 1.51
- PBM binding z-score [5]: 5.58
- PBM binding z-score [6]: 3.36
- PBM binding z-score [7]: 1.47
- PBM binding z-score [8]: 2.91

Sequence: ATCGAAAGGCCGACGAGGTGAGTATACACCGTTT
- PBM binding z-score [1]: 0.596
- PBM binding z-score [2]: 0.783
- PBM binding z-score [3]: 1.08
- PBM binding z-score [4]: -0.604
- PBM binding z-score [5]: 0.344
- PBM binding z-score [6]: 1.5
- PBM binding z-score [7]: 0.378
- PBM binding z-score [8]: -0.425

Sequence: CCTCGGAGGACAACAGGAGGCCAGAGCTGCCAGA
- PBM binding z-score [1]: 0.662
- PBM binding z-score [2]: 0.553
- PBM binding z-score [3]: 1.08
- PBM binding z-score [4]: -0.152
- PBM binding z-score [5]: -0.394
- PBM binding z-score [6]: 0.476
- PBM binding z-score [7]: -0.155
- PBM binding z-score [8]: -0.208

Sequence: ACTAGCAGGCCAAGTCTGGGTCACTCAAACAAAG
- PBM binding z-score [1]: 2.36
- PBM binding z-score [2]: 2.25
- PBM binding z-score [3]: 1.48
- PBM binding z-score [4]: -0.171
- PBM binding z-score [5]: 0.902
- PBM binding z-score [6]: 2.35
- PBM binding z-score [7]: 0.768
- PBM binding z-score [8]: 0.0682

Sequence: CCTACTGGTCCACGAAAGGTCATTGATTCAGTGA
- PBM binding z-score [1]: 4.62
- PBM binding z-score [2]: 4.79
- PBM binding z-score [3]: 4.43
- PBM binding z-score [4]: 1.26
- PBM binding z-score [5]: 5.49
- PBM binding z-score [6]: 3.52
- PBM binding z-score [7]: 1.6
- PBM binding z-score [8]: 3.62

Sequence: AGAATGAGGTTAAGATCAGGGACACAGAATACAT
- PBM binding z-score [1]: 1.6
- PBM binding z-score [2]: 2.36
- PBM binding z-score [3]: 2.14
- PBM binding z-score [4]: 1.14
- PBM binding z-score [5]: 2.48
- PBM binding z-score [6]: 3.39
- PBM binding z-score [7]: 2
- PBM binding z-score [8]: 1.12

Sequence: AGAATGAGGTTAAAATCAGGGAAACAGAATACAT
- PBM binding z-score [1]: 0.545
- PBM binding z-score [2]: 1.94
- PBM binding z-score [3]: 1.31
- PBM binding z-score [4]: 1.51
- PBM binding z-score [5]: 2.62
- PBM binding z-score [6]: 2.4
- PBM binding z-score [7]: 0.43
- PBM binding z-score [8]: 0.808

Sequence: CCGACTGGGGCAAAGGTTACTATACTCAGTACGA
- PBM binding z-score [1]: 1.74
- PBM binding z-score [2]: 2.75
- PBM binding z-score [3]: 1.37
- PBM binding z-score [4]: 0.148
- PBM binding z-score [5]: 2.8
- PBM binding z-score [6]: 1.44
- PBM binding z-score [7]: -0.197
- PBM binding z-score [8]: 0.164

Sequence: CAAACTAGGTCATGGTCAAAGTCGGTTTGTGCCA
- PBM binding z-score [1]: 3.44
- PBM binding z-score [2]: 3.83
- PBM binding z-score [3]: 4.77
- PBM binding z-score [4]: 1.45
- PBM binding z-score [5]: 3.08
- PBM binding z-score [6]: 3.04
- PBM binding z-score [7]: 1.5
- PBM binding z-score [8]: 1.15

Sequence: ATTGAAAGGTCGTGAGGTGAGTATACAGAAAGGC
- PBM binding z-score [1]: 3.49
- PBM binding z-score [2]: 4.76
- PBM binding z-score [3]: 4.06
- PBM binding z-score [4]: 1.2
- PBM binding z-score [5]: 5.39
- PBM binding z-score [6]: 3.77
- PBM binding z-score [7]: 1.94
- PBM binding z-score [8]: 1.4

Sequence: ATCGAAAGGTCGAGGTGAGTAGAGAGAAAGGGAA
- PBM binding z-score [1]: 2.81
- PBM binding z-score [2]: 4.37
- PBM binding z-score [3]: 4.69
- PBM binding z-score [4]: 0.806
- PBM binding z-score [5]: 4.41
- PBM binding z-score [6]: 2.62
- PBM binding z-score [7]: 0.626
- PBM binding z-score [8]: 0.405

Sequence: CGAACTAGGTCAGAACAGGACAGTGGAGGATGAT
- PBM binding z-score [1]: 2.31
- PBM binding z-score [2]: 2.47
- PBM binding z-score [3]: 3.32
- PBM binding z-score [4]: 0.671
- PBM binding z-score [5]: 1.4
- PBM binding z-score [6]: 3.33
- PBM binding z-score [7]: 0.46
- PBM binding z-score [8]: 0.198

Sequence: CCAGCTAGGTCATGGTCAGCTAATCTACAGTATG
- PBM binding z-score [1]: 3.2
- PBM binding z-score [2]: 3.81
- PBM binding z-score [3]: 4.16
- PBM binding z-score [4]: 1.61
- PBM binding z-score [5]: 2.86
- PBM binding z-score [6]: 2.8
- PBM binding z-score [7]: 1.25
- PBM binding z-score [8]: 0.247

Sequence: CCTGCTGGGCCATTCAGAGGTCATTGATCATATG
- PBM binding z-score [1]: 4.1
- PBM binding z-score [2]: 4.63
- PBM binding z-score [3]: 3.19
- PBM binding z-score [4]: 1.05
- PBM binding z-score [5]: 3.79
- PBM binding z-score [6]: 3.24
- PBM binding z-score [7]: 1.12
- PBM binding z-score [8]: 3.17

Sequence: TAGCCTAGGTCATTCAGGGGCCAATATAGAAAGC
- PBM binding z-score [1]: 3.51
- PBM binding z-score [2]: 6.6
- PBM binding z-score [3]: 4.84
- PBM binding z-score [4]: 2.06
- PBM binding z-score [5]: 3.15
- PBM binding z-score [6]: 3.85
- PBM binding z-score [7]: 0.878
- PBM binding z-score [8]: 2.13

Sequence: CGTCCAAGGTCAACGGTCAGTGAAGAGATGACGG
- PBM binding z-score [1]: 4.55
- PBM binding z-score [2]: 6.08
- PBM binding z-score [3]: 6.47
- PBM binding z-score [4]: 3.36
- PBM binding z-score [5]: 5.56
- PBM binding z-score [6]: 4.13
- PBM binding z-score [7]: 2.62
- PBM binding z-score [8]: 2.15

Sequence: TCTTATAGATCAACAGGAGGTTAAGAAAGATCGA
- PBM binding z-score [1]: 0.606
- PBM binding z-score [2]: 1.45
- PBM binding z-score [3]: 0.65
- PBM binding z-score [4]: 1.06
- PBM binding z-score [5]: 1.47
- PBM binding z-score [6]: 1.05
- PBM binding z-score [7]: -0.19
- PBM binding z-score [8]: -0.0267

Sequence: CGAACTAGGTCATTGACAGGACGGTGAATAGTAA
- PBM binding z-score [1]: 2.33
- PBM binding z-score [2]: 4.09
- PBM binding z-score [3]: 4.33
- PBM binding z-score [4]: 2.13
- PBM binding z-score [5]: 2.59
- PBM binding z-score [6]: 2.58
- PBM binding z-score [7]: 0.313
- PBM binding z-score [8]: 0.872

Sequence: CATACAGGGTCAGCTACGCCAGAGTAGGGACGGC
- PBM binding z-score [1]: 2.9
- PBM binding z-score [2]: 4.44
- PBM binding z-score [3]: 4.43
- PBM binding z-score [4]: 1.69
- PBM binding z-score [5]: 4.11
- PBM binding z-score [6]: 2.73
- PBM binding z-score [7]: 0.834
- PBM binding z-score [8]: 1.09

Sequence: TCGACTAGGTTAGGGGCATTCAGAATGGCGTCGA
- PBM binding z-score [1]: 0.889
- PBM binding z-score [2]: 0.355
- PBM binding z-score [3]: 0.408
- PBM binding z-score [4]: 0.884
- PBM binding z-score [5]: 0.798
- PBM binding z-score [6]: 1.03
- PBM binding z-score [7]: 0.253
- PBM binding z-score [8]: 0.473

Sequence: CCTTACGGGTCACTGACAGGTTAGAGCATTTGGA
- PBM binding z-score [1]: 3.12
- PBM binding z-score [2]: 5.7
- PBM binding z-score [3]: 4.77
- PBM binding z-score [4]: 1.55
- PBM binding z-score [5]: 5.51
- PBM binding z-score [6]: 2.68
- PBM binding z-score [7]: 0.0773
- PBM binding z-score [8]: 0.83
